About 1,700 (3.3%) of roughly 52,000 compounds were called active. No stated cut-off is given here; in the data, active means survival mostly below about 52% (no sharp cut-off); inactive means mostly above about 56%. This excerpt belongs to a sample that is enriched for actives.
system: Wild type; assay: S. aureus survival, RN4220 and DeltatarO strains – OD600, teichoic acid synthesis inhibitors, primary screen (AID 463173); details: S. aureus RN4220 wild type/DeltatarO growth, OD600, 18 h, stronger effect = lower value, screened at 18.75 µg/mL (by protocol)

| SMILES | survival |
| --- | --- |
| COc1ccc(-c2nnc(SCC(=O)Nc3cccc(C(F)(F)F)c3)nc2-c2ccc(OC)cc2)cc1 | 79% (inactive) |
| COc1ccc(-c2cc(C(=O)Oc3cccc(C)c3C)c3ccccc3n2)cc1 | 12% (active) |
| COc1ccccc1NC(=O)C1=C(C)Nc2c(C(=O)Nc3cccc(C)c3)cnn2C1c1ccccc1Cl (stereo not given) | -6% (active) |
| O=C(NC1CCCCC1)c1cc(Nc2cccc(C(F)(F)F)c2)nc2ccccc12 | 72% (inactive) |
| O=C(Nc1c(Cl)cccc1Cl)c1cc(-c2cccc(O)c2)on1 | 5% (active) |
| CCS(=O)(=O)c1nc(S(=O)(=O)c2ccc(C)cc2)c(NC(C)c2ccccc2)s1 (stereo not given) | 136% (inactive) |
| Cc1c(Cl)cccc1NC(=O)Cn1c(=O)n(Cc2nc(-c3ccccc3)no2)c(=O)c2cc3c(cc21)OCO3 | 135% (inactive) |
| O=c1c2oc3ccccc3c2n(Cc2cccc(F)c2)c(=O)n1Cc1ccc2c(c1)OCO2 | 86% (inactive) |
| COc1ccc(NC(=O)Cn2c(=O)n(CCC(=O)NCCc3ccc(OC)c(OC)c3)c(=O)c3ccccc32)cc1Cl | 92% (inactive) |
| CNC(=O)c1c(NC(=O)c2ccc(S(=O)(=O)N3CCC(C)CC3)cc2)sc2c1CCC2 | 129% (inactive) |
| COc1ccc(Cl)cc1NC(=O)C1CCN(c2nnc(C)c3c(C)n(-c4ccccc4)nc23)CC1 | 66% (inactive) |
| COc1ccc(-c2cn3c(n2)sc2cc(C(=O)Nc4c(C)cccc4C)ccc23)cc1 | 83% (inactive) |
| CCOC(=O)c1cnc2ccc(C(=O)OC)cc2c1Nc1ccc(N2CCOCC2)cc1 | 115% (inactive) |
| CCOC(=O)C1CCCN(c2ncnc3c2nnn3C)C1 (stereo not given) | 121% (inactive) |
| COc1ccc(CNC(=O)c2ccc3nc(CCc4ccccc4)oc3c2)cc1 | -2% (active) |
| CC(=O)c1ccc(NC(=O)C2CCN(S(=O)(=O)c3ccc4c(c3)CCCN4C(=O)C3CCC3)CC2)cc1 | 74% (inactive) |
| Cc1ccccc1CSCc1ccc(C(=O)NCCc2ccccc2)o1 | 77% (inactive) |
| CCOC(=O)c1cc(-c2ccccc2)n(CC(=O)NC2CCC(C)CC2)c1C (stereo not given) | 81% (inactive) |
| COc1ccccc1CC(=O)Nc1ccc2nc(N3CCC(C)CC3)cc(C)c2c1 | 71% (inactive) |
| COc1cccc(-c2ccc3c(N)c(C(=O)c4ccc(F)cc4)sc3n2)c1 | 10% (active) |

| SMILES | survival |
| --- | --- |
| CSc1ccc(CCNC(=O)c2cnn(-c3ccccc3)c2-n2cccc2)cc1 | 9% (active) |
| O=C(NCc1ccccc1)C(=O)NCC(c1cccnc1)N1CCN(c2ccccc2)CC1 (stereo not given) | 82% (inactive) |
| Cc1cc(C)cc(OC(C)C(=O)Nc2nonc2-c2ccc(Br)cc2)c1 (stereo not given) | 17% (active) |
| Cc1ccc(-n2ncc3c(NCCc4ccccc4)ncnc32)cc1 | 76% (inactive) |
| CCCCCOc1ccc(Cn2c(=O)oc3ccccc32)cc1 | 120% (inactive) |
| CC(C)CCOc1ccc(C(=O)Nc2sc3c(c2C#N)CCCCC3)cc1 | 135% (inactive) |
| COc1ccc(C)cc1NC(=O)Cn1c(=O)cc(C)c2c(C)nn(C)c21 | 68% (inactive) |
| O=C(NC1CCCC1)c1c[nH]c2ccc(S(=O)(=O)Nc3cccc(C(F)(F)F)c3)cc2c1=O | 11% (active) |
| CS(=O)(=O)c1oc(-c2ccc(F)cc2)nc1S(=O)(=O)c1ccc(Cl)cc1 | -1% (active) |
| Cc1c(C(=O)Nc2ccc(F)c(F)c2)oc2ccc(S(=O)(=O)N(C)C3CCCCC3)cc12 | 74% (inactive) |
| Cc1ccc(-c2nnc(Nc3ccc(Br)cc3)c3ccccc23)cc1S(=O)(=O)N1CCCCC1 | 89% (inactive) |
| CC(=O)N1N=C(N)SC1c1ccccc1 (stereo not given) | 104% (inactive) |
| CCc1ccccc1NC(=O)Cn1c(=O)ccc2cc(S(=O)(=O)N3CCCC3)ccc21 | 64% (inactive) |
| O=C(Nc1cccc(C(=O)OCc2cc(=O)n3nc(C4CC4)sc3n2)c1)c1ccc(F)cc1 | 81% (inactive) |
| COc1cc2ccccc2cc1C(=O)Nc1cccc(-c2nc3cc(C)c(C)cc3o2)c1 | 58% (inactive) |
| COc1ccc(CCNC(=O)Cn2nc(C)n3c(cc4occc43)c2=O)cc1OC | 86% (inactive) |
| CCCCn1c(SCC(=O)NCCCOC)nc2c(sc3ccccc32)c1=O | 133% (inactive) |
| Cc1cc(NC(c2nnc(-c3ccccc3)o2)c2ccccc2F)ccc1Br (stereo not given) | 9% (active) |
| O=C(NCc1ccc(F)cc1Cl)c1ccc(CSCc2ccccc2Cl)o1 | 53% (inactive) |
| Cc1ccc(CNS(=O)(=O)c2ccc3[nH]c4c(c3c2)CCCC4)cc1 | 82% (inactive) |

| SMILES | survival |
| --- | --- |
| CC(CC(=O)Nc1ccc(Br)cc1F)S(=O)(=O)c1ccc2c(c1)NC(=O)CO2 (stereo not given) | 63% (inactive) |
| CCOC(=O)c1cc(-c2ccc(C)cc2)nn1Cc1ccccc1 | 0% (active) |
| CCc1ccc2oc(C(=O)NCCc3ccc(OC)c(OC)c3)cc(=O)c2c1 | 83% (inactive) |
| Cc1ccc(Nc2c3c(nc4nncn24)CCC3)cc1C | 76% (inactive) |
| N#CCNC(=O)c1sc2ccccc2c1Cl | 107% (inactive) |
| O=C(Nc1ccc(Br)c2cccnc12)c1cccc2ccccc12 | 35% (inactive) |
| CC(=O)Nc1ccc(N=NN2CCCCC2)cc1 | 99% (inactive) |
| COc1ccccc1CCNC(=O)c1cc2ccccn2n1 | 152% (inactive) |
| CCc1ccc(CNC(=O)CCn2nc(C)c3c(C)n(-c4ccccc4)nc3c2=O)cc1 | 65% (inactive) |
| Cc1nn2c(C)c(C(=O)NCCc3ccccc3)cnc2c1-c1ccccc1 | 55% (inactive) |
| C=Cc1ccc(Cn2c(=O)cc(C)c3c(C)nn(-c4ccccc4)c32)cc1 | -1% (active) |
| CSc1ccc(CCNC(=O)c2csc3c2CCCCC3)cc1 | 69% (inactive) |
| CN(Cc1ccccc1)S(=O)(=O)c1nnc(NC(=O)c2ccccc2)s1 | 35% (inactive) |
| CC(C)(C)NC(=O)CSc1nc(-c2ccc(F)cc2)cc(C(F)(F)F)n1 | 78% (inactive) |
| Cc1cccc(NC(=O)CCn2cnnn2)c1C | 71% (inactive) |
| O=C(NC1CC2CCCC(C1)N2CC(=O)N1CCCc2ccccc21)c1ccccc1 (stereo not given) | 97% (inactive) |
| CN(C)c1ccc(C(CNS(=O)(=O)c2ccc(Br)cc2)N2CCCC2)cc1 (stereo not given) | 68% (inactive) |
| CCCS(=O)(=O)N1CCN(Cc2ccc(OC)c(OCC)c2)CC1 | 103% (inactive) |
| O=C(Nc1cccc(C(F)(F)F)c1)c1cccs1 | 116% (inactive) |
| Cc1cccc(OC(=O)c2cc(-c3ccc(Cl)cc3)on2)c1C | 116% (inactive) |
